Compound activity: PubChem, Broad Institute
CD40 NFkB inh: inhibitors of CD40-induced NF-kB signaling, primary screen, BL2 cells, luciferase reporter, single point | actives 0.94% (n = 83,000) | inhibition, % at 10 µM | CD40L-induced, 4 h;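 active means mean inhibition of at least 50% with a set share of replicates also reaching that level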;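 further: 0% = neutral control wells and 100% = IKK inhibitor VII at 50 µM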
Starred values were filed as active, the others as inactive; [ ] = dose if it differs, or a comment. Only a selection was taken, and hits are over-represented in it overall.

SMILES | CD40 NFkB inh
O=C(Nc1cccc(-c2nc3ccccc3s2)c1)c1ccc2c(c1)OCO2 | -36.6
CCOC(=O)C1CCN(Cc2ccc(O)c3ncccc23)CC1 | 103.2*
O=[N+]([O-])c1ccc(CS(=O)c2ccccc2)cc1 (stereo not given) | -6.0
CS(=O)(=O)N1[C@@H](C#N)[C@H](c2ccc(C#Cc3cccc(F)c3)cc2)[C@@H]1CO | -23.7[25 µM]
Cc1cc(OCC(=O)OCC(=O)NCc2ccco2)ccc1Cl | 30.7*
O=C(COc1ccc2c(c1)OCO2)Nc1nnc(Cc2ccccc2)s1 | 12.4
CCCNC(=O)[C@H]1N[C@H]2c3ccc(-c4cccc(F)c4)c(=O)n3C[C@H]2[C@@H]1CO | -2.5[25 µM]
C[C@@H]1CN([C@H](C)CO)C(=O)c2c(c3ccccc3n2C)-c2ccccc2CO[C@H]1CN(C)S(=O)(=O)c1cccc(F)c1 | 2.1
CCC(=O)N1[C@@H]2c3ccc(C4=CCCC4)c(=O)n3C[C@@H]2[C@@H](CO)[C@@H]1C(=O)NCc1ccccc1 | -3.2[25 µM]
Oc1ccc(CN2CCN(c3ccccc3)CC2)c2cccnc12 | -12.9
CO[C@H]1CN(C)C(=O)c2ccc(NC(=O)C3CC3)cc2OC[C@H](C)N(Cc2cccnc2)C[C@H]1C | 0.2
C[C@@H]1CCCCO[C@@H](CN(C)CC2CCCCC2)[C@@H](C)CN([C@@H](C)CO)C(=O)c2cc(NC(=O)Nc3ccc(C(F)(F)F)cc3)ccc2O1 | 96.9*[25 µM]
CC(=O)NC(CC(C)C)C(=O)NC(Cc1ccccc1)C(=O)CCl (stereo not given) | -3.1
CN1c2ccc(-c3cccc(F)c3)cc2[C@@H]2[C@@H](CCN2S(=O)(=O)c2cccc(F)c2)[C@H]1CO | 4.1
COc1ccc2c3c(n(C)c2c1)[C@H](CO)N(S(=O)(=O)c1cn(C)cn1)CC31CCN(C)CC1 | 10.6[25 µM]
C[C@@H]1CN([C@@H](C)CO)C(=O)Cc2cc(NS(=O)(=O)c3ccccc3)ccc2O[C@H]1CN(C)Cc1ccc(Cl)c(Cl)c1 | 68.3*
COc1cccc(S(=O)(=O)N2[C@@H]3CNC[C@H]2C3c2ccc(/C=C/c3ccccc3)cc2)c1 (stereo not given in full) | -3.9[25 µM]
COc1cccc(-c2ccc(C3[C@@H]4CN(S(=O)(=O)c5ccccc5)C[C@H]3N4)cc2)c1 (stereo not given in full) | 24.3
CO[C@@H]1CN(C)C(=O)c2ccc(NC(=O)Nc3c(C)noc3C)cc2OC[C@H](C)N(C)C[C@@H]1C | -5.8
Cc1noc(C)c1NC(=O)Nc1ccc2c(c1)CC(=O)N([C@@H](C)CO)C[C@H](C)[C@@H](CN(C)S(=O)(=O)c1cccs1)O2 | -12.3[25 µM]
C[C@@H]1CN([C@@H](C)CO)C(=O)c2cccc(NS(=O)(=O)c3cn(C)cn3)c2O[C@@H]1CN(C)S(=O)(=O)c1ccc(Cl)cc1 | 0.7
Cc1ccc(NC(=O)Nc2ccc3c(c2)C(=O)N(C)[C@@H]2CC[C@@H](CC(=O)NCC(F)(F)F)O[C@H]2CO3)cc1 | 13.9[25 µM]
O=C(CCCc1ccccc1)NCCC1=CCCCC1 | -59.7
O=C(Cc1ccc2c(c1)OCO2)NN=Cc1ccc([N+](=O)[O-])o1 | 95.2*
CO[C@H](CN(C)S(=O)(=O)c1ccc(Cl)cc1)[C@H](C)CN(Cc1ccccc1Cl)[C@@H](C)CO | 13.6
SMILES | CD40 NFkB inh
C/C(=C/c1ccc(C(=O)O)cc1)c1ccc2c(c1)C(C)(C)CCC2(C)C | 10.8[25 µM]
CSc1ccc2c(c1)N(CCC1CCCCN1C)c1ccccc1S2 (stereo not given) | 73.5*
O=C(OCC(=O)N1CCN(c2ccccc2)CC1)c1cccs1 | -44.4
Cc1sc2ncnc(SCc3ccco3)c2c1C | 4.3
NS(=O)(=O)c1ccc(N=Cc2c(O)[nH]c3ccccc23)cc1 | -9.1[25 µM]
CO[C@H]1CN(C)C(=O)c2ccc(NC(=O)C3CC3)cc2OC[C@H](C)N(C(C)=O)C[C@@H]1C | -3.8[25 µM]
CN1[C@@H]2c3ccc(-c4ccccc4F)c(=O)n3C[C@@H]2[C@@H](CO)[C@@H]1C(=O)Nc1nccs1 | -1.1[25 µM]
CNC[C@@H]1Oc2ccc(NC(C)=O)cc2C(=O)N(C)C[C@@H]1C | 0.5
O=S(=O)(c1cccc2cnccc12)N1CCNCC1 | 53.4*[25 µM]
COc1ccc(S(=O)(=O)N(C)C[C@@H]2Oc3c(NC(=O)Nc4c(C)noc4C)cccc3C(=O)N([C@H](C)CO)C[C@H]2C)cc1 | -4.7[25 µM]
C/C=C/c1ccccc1[C@@H]1[C@@H](CO)N(C(=O)Cc2ccccn2)[C@H]1C#N | 8.8[25 µM]
CO[C@@H](CN(C)S(=O)(=O)c1ccc(Cl)cc1)[C@H](C)CN(Cc1ccccc1Cl)[C@@H](C)CO | 33.6*
Cc1noc(C)c1S(=O)(=O)Nc1ccc2c(c1)C(=O)N([C@H](C)CO)C[C@H](C)[C@@H](CN(C)C(=O)Nc1cccc3ccccc13)OCCCC[C@@H](C)O2 | 0.4[25 µM]
CC(=O)c1ccc(-c2nc3ccccc3n2C)o1 | -65.2
N#C[C@H]1[C@H](c2ccc(C#CC3CCCC3)cc2)[C@@H](CO)N1C(=O)Nc1ccc(F)cc1 | 29.5
CCNC(=O)[C@H]1[C@H](CO)[C@H]2Cn3c(ccc(/C=C/c4ccccc4)c3=O)[C@@H]1N2C(=O)C1CCCC1 | -2.4[25 µM]
Cc1csc(N=Nc2ccc(N(C)C)cc2)[n+]1[O-] | 80.2*
O=C(C[C@@H]1CC[C@@H]2[C@H](COC[C@@H](O)CN2CC2CCCCC2)O1)NCC1CC1 | -36.2
COc1ccc(C2CC2/C(C)=N/OC(=O)c2cccs2)cc1 (stereo not given) | -6.6
CCCNC(=O)[C@@H]1[C@@H](CO)[C@@H]2Cn3c(cccc3=O)[C@@H]2N1C(=O)C1CCCC1 | -1.8[25 µM]
CCN1/C(=C/c2sc(-c3ccccc3C)c[n+]2C)Sc2ccccc21 | 68.2*
Cc1cnc(C(=O)OC(C)C(=O)Nc2ccc(Cl)cn2)cn1 (stereo not given) | 6.9
Cn1c(SC/C=C/c2ccccc2)nnc1-c1cccnc1 | 5.0
O=C(OCC(=O)N1CCN(c2ccccc2)CC1)c1ccccc1NCCO | 34.7*
CS(=O)(=O)c1ccc(C(=O)OCC(=O)NC(=O)C2COc3ccccc3O2)cc1[N+](=O)[O-] (stereo not given) | 94.9*
SMILES | CD40 NFkB inh
c1cc(-c2cnn3cc(-c4ccc(OCCN5CCCCC5)cc4)cnc23)ccn1 | 87.3*[25 µM]
COc1ccc(NC(=O)N2C[C@H]3[C@@H](c4ccccc42)[C@H](CO)N3Cc2ccccn2)cc1 | -27.0[25 µM]
O=C(OCC(=O)N1CCN(c2ccccc2)CC1)c1ccccc1OC(F)F | -11.1
CN(C)C(=O)c1ccc(-c2ccc(C3[C@@H]4CN(C(=O)C5CCCCC5)C[C@H]3N4)cc2)cc1 (stereo not given in full) | 1.2
CCCCCCCn1c2c(c(=N)c3ccccc31)CCC2 | 84.0*
CC1(O)C(O)C(CO)OC1n1cnc2c(NC3CCCC3)nc(Cl)nc21 (stereo not given) | -2.2[25 µM]
O=C(C[C@H]1CC[C@H]2[C@@H](COC[C@@H](O)CN2C(=O)c2cccnc2)O1)NC1Cc2ccccc2C1 | 4.6
COc1ccc(CN(C)C[C@H]2OCCCC[C@@H](C)Oc3ccc(NC(=O)C4CCCCC4)cc3C(=O)N([C@@H](C)CO)C[C@H]2C)cc1 | -0.9[25 µM]
CCC(=O)N1CC[C@H]2[C@H](CO)Nc3ccc(C#Cc4ccccc4F)cc3[C@H]21 | -2.5[25 µM]
CC(=O)N(C)c1ccc(NC(=S)Nc2ccc(C(C)C)cc2)cc1 | -13.7
COc1ccc(C(=O)COC(=O)c2cccs2)cc1 | 80.9*
C[C@@H]1CN([C@@H](C)CO)C(=O)Cc2cc(NC(=O)Nc3ccc(C(F)(F)F)cc3)ccc2O[C@H]1CN(C)Cc1ccc2c(c1)OCO2 | 4.5
C=C1CC(COc2cc(=O)oc3ccccc23)(c2ccccc2)OC1=O (stereo not given) | 30.9
Cc1ccccc1S(=O)(=O)N1[C@H](C#N)[C@H](c2ccc(C#CC3CCCCC3)cc2)[C@H]1CO | 48.4*
c1ccc2c(-c3nc4ccccc4[nH]3)cccc2c1 | -2.5
C[C@H]1CN([C@@H](C)CO)C(=O)c2cccc(NS(=O)(=O)c3cccs3)c2O[C@H]1CN(C)Cc1ccc2c(c1)OCO2 | -4.9[25 µM]
CCN1C(=O)C(CC(=O)Nc2ccc(F)cc2)N(Cc2ccc3c(c2)OCO3)C1=S (stereo not given) | -8.2
CO[C@@H]1CN(C)C(=O)c2ccc(NC(=O)C3CCCC3)cc2OC[C@@H](C)N(CC2CC2)C[C@H]1C | -5.1
Cc1ccc(OCC(=O)N2CCc3ccccc3C2)cc1C | -13.4
CC(C)(C)[S@](=O)N1Cc2cc(C(=O)N[C@@H]3CCN(Cc4ccccc4)C3)nc(-c3cccc(-c4cncnc4)c3)c2[C@@H]1CCO | 2.1
OC[C@@H]1[C@H](c2ccccc2)C2(CN(Cc3nccs3)C2)N1CC1CCOCC1 | -5.2[25 µM]
COc1ccc(OC)c(NC(=O)CN(Cc2ccc(F)cc2)C2CCCCC2)c1 | 19.9
C[C@@H]1CN([C@@H](C)CO)C(=O)c2cc(NS(=O)(=O)c3ccc(Cl)cc3)ccc2O[C@@H](C)CCCCO[C@@H]1CN(C)C(=O)CCCN(C)C | -7.2[25 µM]
